In the first assay the test system is PPARg:RXRa 270nM:90nM, anti-RXR (NR concentration 270 nM, RXRa partner concentration 90 nM). The assay can be described thus: PBM binding z-score (relative to random genomic background probes); higher = stronger binding; sequences stand for … in GC…GCGATTGACAGCGTAGAATGAAGG
An outline of the steps:
(§1)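 Scanned fluorescence from custom Agilent 4×180K protein-binding microarrays was regression-normalized. Binding z-scores use random background probes as reference. Ligand-free nuclear receptor dimers were incubated on the arrays for 1 h and detected with antibodies against each partner (one per run).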
Sequence CCTAGCAGGCCAATCTGGGTGACTCAAGGCTTGA registered a PBM binding z-score of 0.524.

Consider CGAACTAGGTCAGAACTGGACAGTGAAGGATGAT, for which the PBM binding z-score came to 4.49.

Sequence GGAACGAGGGCATTCGAGTTGATGGCATGGCGAT displayed a PBM binding z-score of 0.324.

As for TCAGACAGGTGAAGGTAACTCCGGTACGCAGTCG, the PBM binding z-score is 2.09.

CGTCCCAGGTCAATGCTAGGTCAGTGAAAGCATT showed a PBM binding z-score of 3.05.

As for TCATATAGGTAAACAGGTGGAAGTCCGTAAGTTA, the PBM binding z-score was found to be 2.43.

CCAGACAGGTGAAAGGTAACCCAGTCTGGTACGC: the PBM binding z-score stood at 5.65.

Consider CTACCAAGCTGAACAAGGTCGTTGATTACTATTC, for which the PBM binding z-score was found to be 0.00986.

For GGAACGAGGGCGTTCGAGTTGATAGCATGGCGAT, the PBM binding z-score is -0.547.

In the case of CAGCCTAGGTCTGGGCCAGTATAGGAGGAACGTT, the PBM binding z-score was -0.953.

In the case of GGAGACAGGTGAAACGCAGGTAACTCAGGGTGGC, the PBM binding z-score amounted to 0.0474.

Regarding TAGCCTAGGTCATGGGCCGGTATACCACGCGAAC, the PBM binding z-score was 3.56.

As for CAAACTCGGTCACAGAGGTCAAAGTCCGTGCGTA, the PBM binding z-score worked out at 6.24.

Sequence CCTACTGCGCCACGAAAGGTCATTGATTCAGTGA gave a PBM binding z-score of 3.21.

GCGTACGGGTCAAAGGTTATAGCATGAATAGAAT showed a PBM binding z-score of 8.74.

CCATACGGGTCACGAGGTTATAGCACGACGAGCG returned a PBM binding z-score of 6.47.

The sequence TCATATAGGTAAATGCTAGGTGAAATTCCGATCT registered a PBM binding z-score of 2.31.

CGAACGAGGGGATGAGTTGATAGCAAATGCCGAT showed a PBM binding z-score of 0.0328.

Sequence GCATATAGGTGATACAAGGTGAAAGTCCGATTGT showed a PBM binding z-score of 2.17.

CCGACTGCGGCAAAGGTTACCATACTCAGTACGA: the PBM binding z-score came out at 4.2.

Consider ACTATTAGTTGTGACGAGGGCAACCGATAGGTTG, for which the PBM binding z-score is 0.256.

Turning to TCGAGTAGGTTACCAATGGGGCATTCCGCTTTCT, the PBM binding z-score was determined as 1.1.

CGAACTAGGTCCTCCAGGACAGTGAATACATTGA gave a PBM binding z-score of 0.537.

TCAAGTAGGTTACCAATGGGGCATTCAGCTTTCT registered a PBM binding z-score of 2.92.

In turn, GCTGTTAGGTCAACTGATGGTCAGCTAAAGCTCG came in with a PBM binding z-score of 2.74.

For TCATATAGGTAAACAGGTGCAAGTCCGTAAGTTA, the PBM binding z-score is 2.53.

In the case of TCTTGTAGATCAATAGAGGATAAGAAAGTGCGCT, the PBM binding z-score came out at 1.46.

Consider TTACCAGGGTGAAGGTCGTTGATCCCTCTGTAGA, for which the PBM binding z-score worked out at 6.39.

In turn, GCTAGCAGGCCATTTTGGTCACTCAATGACGGGC had a PBM binding z-score of -0.925.

CGTCCAAGGTCAATGCTAGGTCAGTGTAAGCATT showed a PBM binding z-score of 4.67.

TATACAGCGTCAAAGGCCAGAGTACGAATGTCGA registered a PBM binding z-score of 1.62.

Regarding ATCTCGAGGTAAAGTTCAGTGAAAGATCGATAGA, the PBM binding z-score was 3.53.

In the case of CATACAGGGTCAGCTAGGCCAGTGTAGGGACGGC, the PBM binding z-score was found to be 2.97.

The sequence ATATGTAGGTTATCGCGTCATTCAGTTTGCGCAT registered a PBM binding z-score of 3.94.

CCGACTGGGGTAAAGGTTACCATACTCAGTACGA registered a PBM binding z-score of 9.31.

Consider TAGCCTAGGTCATGCGGGCCAGGATAGTGTCGGC, for which the PBM binding z-score came to 2.41.

As to CCTAGTAGGTCAAGGTCACACACGCTATAGGTAC, the PBM binding z-score turned out to be 7.51.

TCGAGTAGGTTACCATTGGGGCATTCAGCTTTCT had a PBM binding z-score of 1.23.

TTACCAAGGTGGGCTGAGGTCGTTGATCCAACTC: the PBM binding z-score is 0.212.

Regarding AGAATGACGTTATACGTAGATCAGGGAAGAAAGT, the PBM binding z-score was -0.509.

The test system of the next assay is PPARg:RXRa 30nM:10nM, anti-RXR (NR concentration 30 nM, RXRa partner concentration 10 nM). The description is as above. The essentials:
as §1
CCTAGCAGGCCAATCTGGGTGACTCAAGGCTTGA returned a PBM binding z-score of -0.938.

For CGAACTAGGTCAGAACTGGACAGTGAAGGATGAT, the PBM binding z-score came to 1.77.

In turn, GGAACGAGGGCATTCGAGTTGATGGCATGGCGAT showed a PBM binding z-score of -0.665.

Regarding TCAGACAGGTGAAGGTAACTCCGGTACGCAGTCG, the PBM binding z-score came out at 3.78.

In the case of CGTCCCAGGTCAATGCTAGGTCAGTGAAAGCATT, the PBM binding z-score stood at 0.367.

Sequence TCATATAGGTAAACAGGTGGAAGTCCGTAAGTTA had a PBM binding z-score of 4.15.

Regarding CCAGACAGGTGAAAGGTAACCCAGTCTGGTACGC, the PBM binding z-score is 3.97.

Sequence CTACCAAGCTGAACAAGGTCGTTGATTACTATTC returned a PBM binding z-score of -0.206.

As to GGAACGAGGGCGTTCGAGTTGATAGCATGGCGAT, the PBM binding z-score was -0.579.

CAGCCTAGGTCTGGGCCAGTATAGGAGGAACGTT yielded a PBM binding z-score of -0.869.

As for GGAGACAGGTGAAACGCAGGTAACTCAGGGTGGC, the PBM binding z-score is -0.768.

In turn, TAGCCTAGGTCATGGGCCGGTATACCACGCGAAC displayed a PBM binding z-score of 0.856.

Take CAAACTCGGTCACAGAGGTCAAAGTCCGTGCGTA: the PBM binding z-score turned out to be 3.25.

On to CCTACTGCGCCACGAAAGGTCATTGATTCAGTGA, for which the PBM binding z-score worked out at 0.979.

For GCGTACGGGTCAAAGGTTATAGCATGAATAGAAT, the PBM binding z-score amounted to 8.99.

In turn, CCATACGGGTCACGAGGTTATAGCACGACGAGCG registered a PBM binding z-score of 3.55.

The sequence TCATATAGGTAAATGCTAGGTGAAATTCCGATCT had a PBM binding z-score of 3.86.

In the case of CGAACGAGGGGATGAGTTGATAGCAAATGCCGAT, the PBM binding z-score was -0.38.

In turn, GCATATAGGTGATACAAGGTGAAAGTCCGATTGT yielded a PBM binding z-score of 0.808.

CCGACTGCGGCAAAGGTTACCATACTCAGTACGA displayed a PBM binding z-score of 2.28.

In the case of ACTATTAGTTGTGACGAGGGCAACCGATAGGTTG, the PBM binding z-score was -0.152.

TCGAGTAGGTTACCAATGGGGCATTCCGCTTTCT showed a PBM binding z-score of 1.11.

Consider CGAACTAGGTCCTCCAGGACAGTGAATACATTGA, for which the PBM binding z-score is -0.117.

With TCAAGTAGGTTACCAATGGGGCATTCAGCTTTCT, the PBM binding z-score was found to be 3.34.

Take GCTGTTAGGTCAACTGATGGTCAGCTAAAGCTCG: the PBM binding z-score was determined as 0.501.

For the sequence TCATATAGGTAAACAGGTGCAAGTCCGTAAGTTA, the PBM binding z-score is 3.85.

In turn, TCTTGTAGATCAATAGAGGATAAGAAAGTGCGCT registered a PBM binding z-score of 2.75.

TTACCAGGGTGAAGGTCGTTGATCCCTCTGTAGA had a PBM binding z-score of 4.84.

GCTAGCAGGCCATTTTGGTCACTCAATGACGGGC returned a PBM binding z-score of -0.857.

Turning to CGTCCAAGGTCAATGCTAGGTCAGTGTAAGCATT, the PBM binding z-score worked out at 1.23.

Consider TATACAGCGTCAAAGGCCAGAGTACGAATGTCGA, for which the PBM binding z-score came to 0.56.

Turning to ATCTCGAGGTAAAGTTCAGTGAAAGATCGATAGA, the PBM binding z-score was 1.91.

CATACAGGGTCAGCTAGGCCAGTGTAGGGACGGC yielded a PBM binding z-score of 0.501.

The sequence ATATGTAGGTTATCGCGTCATTCAGTTTGCGCAT had a PBM binding z-score of 1.41.

Regarding CCGACTGGGGTAAAGGTTACCATACTCAGTACGA, the PBM binding z-score was found to be 8.82.

For the sequence TAGCCTAGGTCATGCGGGCCAGGATAGTGTCGGC, the PBM binding z-score is 0.605.

In turn, CCTAGTAGGTCAAGGTCACACACGCTATAGGTAC had a PBM binding z-score of 5.53.

Sequence TCGAGTAGGTTACCATTGGGGCATTCAGCTTTCT had a PBM binding z-score of 0.995.

In the case of TTACCAAGGTGGGCTGAGGTCGTTGATCCAACTC, the PBM binding z-score is -0.219.

In turn, AGAATGACGTTATACGTAGATCAGGGAAGAAAGT showed a PBM binding z-score of -0.197.

These data come from the supplement of paper PMC6555819.
